Screens from PubChem.
NPC1 promoter act – activates the NPC1 promoter | Huh7 NPC1 promoter luciferase reporter, 24 h | Potency, µM (doses to about 9.22 µM), inactives show at the highest dose activation, hits mostly activators | 320,000 compounds, 2.4% hits; also: % of control where 0% means no effect; nearly all actives have a fitted effect of over 60% in size
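Luminescence read-out of NPC1 promoter-driven luciferase in stably transfected Huh7 cells; compounds delivered in DMSO and left 24 h at 37C, 5% CO2, qHTS titration format.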
ELG1 DNA repair – ELG1-dependent DNA repair inhibition; 330,000 compounds, 2.3% hits; HEK293T ELG1-luciferase reporter, luminescence, 16 h; DNA damage induced by 5-fluorouridine; Potency, µM (highest dose often 46.1 µM), without a hit: at the top dose activity change, negative = inhibition, usual class: inhibitors; also: % is scaled to controls: 0 for no effect and ±100 for the full control effect; nearly all actives have a fitted effect of over 55% in size
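Reporter activity after DNA damage by 5-fluorouridine is monitored. Compound-treated cells incubate 16 hr at 37 °C, then ONE-Glo is added for 30 min before luminescence reading.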
FLuc modulator – inhibits or activates purified firefly luciferase, miR-21 counter-screen; AID 588342; purified FLuc, Km substrates, luminescence inhibition; Potency, µM (doses to about 57.5 µM), without a hit: top-dose activity change, negative = inhibition, usual class: inhibitors; 360,000 compounds, 6.9% hits;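 also: plate controls were vehicle for no effect and reference inhibitor for full effect; nearly all actives have a fitted effect of over 55% in size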
Target sequence (P08659 whole entry, looked up): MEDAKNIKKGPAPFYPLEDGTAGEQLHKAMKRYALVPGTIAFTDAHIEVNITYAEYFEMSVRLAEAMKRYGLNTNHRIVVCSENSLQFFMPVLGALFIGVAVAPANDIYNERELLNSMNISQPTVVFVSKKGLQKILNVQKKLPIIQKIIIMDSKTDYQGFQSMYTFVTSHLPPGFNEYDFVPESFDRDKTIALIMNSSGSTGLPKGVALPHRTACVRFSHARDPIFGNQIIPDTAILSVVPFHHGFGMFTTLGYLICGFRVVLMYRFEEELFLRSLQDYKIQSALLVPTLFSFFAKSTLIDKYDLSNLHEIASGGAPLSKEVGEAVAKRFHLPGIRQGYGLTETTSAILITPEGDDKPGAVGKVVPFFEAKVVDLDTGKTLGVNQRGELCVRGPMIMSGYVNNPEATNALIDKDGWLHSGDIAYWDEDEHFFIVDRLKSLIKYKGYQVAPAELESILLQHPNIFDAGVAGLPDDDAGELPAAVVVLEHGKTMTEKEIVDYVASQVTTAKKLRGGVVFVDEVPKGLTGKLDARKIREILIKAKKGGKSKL
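Biochemical qHTS of compounds, final roughly 60 µM downward over six points, against 10 nM purified firefly luciferase using Km concentrations of substrates (10 uM D-luciferin, 10 uM ATP) in Tris acetate pH 7.5 buffer; luminescence output.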
SMN2 splice enh – increases expression of the SMN2 splice variant; HEK293 SMN2-luciferase splicing reporter, luminescence, 30-36 h; Potency, µM (series often up to 46.1 µM), for the others: top-dose activity change, positive = activation, actives largely listed as activators; 210,000 compounds, 2.8% hits; AID 1458; also: % of control where 0% means no effect; nearly all actives have a fitted effect of over 55% in size
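HEK293 cells carry an SMN2 minigene-luciferase reporter in which exon 7 inclusion puts luciferase in frame. Cells were seeded at 2000 cells/well, attached for 10-12 hours, then exposed to compounds for 30-36 hours at 37C before ONE-Glo luminescence.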
Rab9 prom act – activators of Rab9 promoter; Huh7 Rab9 promoter-luciferase reporter, luminescence, 24 h; Potency, µM (titrated, usually from 9.22 µM), for the others: top-dose activation, negative = inhibition, actives largely listed as activators; 320,000 compounds, 2.8% hits; AID 485297; also: % of control where 0% means no effect; nearly all actives have a fitted effect of over 60% in size
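Measured in stably transfected Huh7 cells bearing a Rab9 promoter–luciferase construct: 24 h compound treatment at 37 °C, followed by luminescence detection.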
ELG1 genotoxic – inducers of genotoxicity in HEK293T ELG1-luciferase cells; HEK293T ELG1-luciferase reporter, luminescence, 16 h; Potency, µM (titrated, usually from 46 µM), without a hit: top-dose activity change, positive = activation, usual class: activators; 330,000 compounds, 1.3% hits; AID 504466; also: % of control where 0% means no effect; nearly all actives have a fitted effect of over 60% in size
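HEK293T cells expressing luciferase-tagged ELG1 were exposed to compound or DMSO vehicle for 16 hr at 37 °C and 5% CO2. Luciferase activity was then measured with ONE-Glo after 30 min at room temperature.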
* hit, by the source's call. An excerpt weighted towards active compounds, which were near 9.3% of everything screened. Calls follow the shape of the dose curve; as a rule, active = well fitted curve in the direction sought with a large enough effect; inconclusive = small, poorly fitted or top-dose-only effect, or another doubt; inactive = no such curve, though single readings can be large; an effect the other way counts as inactive or inconclusive. Potency is read from the fitted curve at half-maximal effect.

`CC(C)OCCCNC(=O)C(=O)N/N=C/c1ccc(OCc2ccccc2)cc1` gave NPC1 promoter act 0%, ELG1 DNA repair 0%, FLuc modulator 1%, Rab9 prom act 0% and ELG1 genotoxic 8%.
COc1ccc(C2=NN(C(=O)COC(=O)c3ccc(S(C)(=O)=O)c([N+](=O)[O-])c3)C(c3ccco3)C2)cc1 (configuration not stated) was read as ELG1 DNA repair inconclusive and ELG1 genotoxic -17%.
`Cc1c2cnn(CC(=O)NC(C)C)c(=O)c2c(C)n1Cc1ccccc1Cl` gave FLuc modulator inconclusive and SMN2 splice enh 9%.
For O=C(Nc1cccc(Cl)c1)N1CCN(Cc2ccccc2)CC1 the results were NPC1 promoter act inconclusive, ELG1 DNA repair inconclusive, FLuc modulator 15µM*, SMN2 splice enh 10µM*, Rab9 prom act inconclusive and ELG1 genotoxic 21µM*.
`c1csc(CSc2nc3ccccc3s2)c1` gave NPC1 promoter act inconclusive, ELG1 DNA repair inconclusive, FLuc modulator 4.8µM*, SMN2 splice enh inconclusive, Rab9 prom act 3.5µM* and ELG1 genotoxic 15µM*.
`Cc1ccc(NC(=O)C2CCN(c3nn4c(=O)cc(C)nc4s3)CC2)cc1` gave FLuc modulator -1% and SMN2 splice enh 5%.
`O=C(O)CSc1nnc(-c2ccc(O)cc2)o1` gave FLuc modulator inconclusive and SMN2 splice enh 3%.
Cc1ccc(C)c(NC(=O)C(NS(=O)(=O)c2ccc3c(c2)CCC(=O)N3)c2ccccc2)c1 (configuration not stated) was read as FLuc modulator 6% and SMN2 splice enh inconclusive.
Cc1ccc(NC(=O)CCC(=O)N/N=C/c2ccc(O)cc2)cc1 was read as NPC1 promoter act -1%, ELG1 DNA repair inconclusive, FLuc modulator -15%, Rab9 prom act 2% and ELG1 genotoxic 2%.
`Cc1nn(CC(=O)NCc2cccnc2)c(C)c1[N+](=O)[O-]` gave NPC1 promoter act 7%, ELG1 DNA repair 5%, FLuc modulator 0%, SMN2 splice enh 7%, Rab9 prom act 10% and ELG1 genotoxic 2%.
`COc1ccc(-c2c(=O)n(OCc3ccccn3)c3ccccc3[n+]2[O-])cc1OC` gave NPC1 promoter act -1%, ELG1 DNA repair 13µM*, FLuc modulator 0%, SMN2 splice enh -29%, Rab9 prom act -5% and ELG1 genotoxic -5%.
For Cc1ccc(NC(=O)c2cccs2)cc1[N+](=O)[O-] the results were NPC1 promoter act 21%, ELG1 DNA repair inconclusive, FLuc modulator 21µM*, Rab9 prom act 27% and ELG1 genotoxic -1%.
COc1cccc(-c2nc3ccccc3c(=O)o2)c1 was read as NPC1 promoter act 12%, ELG1 DNA repair inconclusive, FLuc modulator 4.8µM*, SMN2 splice enh -13%, Rab9 prom act 9% and ELG1 genotoxic inconclusive.
Screening COc1ccc(N2CCN(C(=O)CSc3nnc(-c4cc5ccccc5cc4O)n3C)CC2)cc1 returned NPC1 promoter act -4%, ELG1 DNA repair 11µM*, FLuc modulator -5%, SMN2 splice enh -53%, Rab9 prom act -3% and ELG1 genotoxic -20%.
For Cc1nn(C)cc1CNC(=O)Nc1ccc(Cl)c(Cl)c1 the results were NPC1 promoter act 3.2µM*, ELG1 DNA repair inconclusive, FLuc modulator 24µM*, SMN2 splice enh -22%, Rab9 prom act 2.5µM* and ELG1 genotoxic 13µM*.
Cc1nn(-c2ccccn2)c(C)c1Oc1ccccc1O was read as NPC1 promoter act 1%, ELG1 DNA repair -21%, FLuc modulator -3%, SMN2 splice enh -12%, Rab9 prom act 7% and ELG1 genotoxic 8%.
For O=C(Nc1ccccc1C(=O)Nc1ccncc1)c1cccc([N+](=O)[O-])c1 the results were NPC1 promoter act 2.8µM*, ELG1 DNA repair inconclusive, FLuc modulator 0.095µM*, Rab9 prom act 2.2µM* and ELG1 genotoxic inconclusive.
Screening Cc1ccc2nc(-c3ccc4c(c3)OCCO4)cc(C(=O)O)c2c1 returned NPC1 promoter act 25%, ELG1 DNA repair inconclusive, FLuc modulator 2.4µM*, SMN2 splice enh inconclusive, Rab9 prom act 13% and ELG1 genotoxic inconclusive.
Screening Cc1ccc2cc(CN(Cc3ccco3)C(=S)NCC3CCCO3)c(=O)[nH]c2c1C (configuration not stated) returned NPC1 promoter act -2%, ELG1 DNA repair 10µM*, FLuc modulator -2%, SMN2 splice enh 3%, Rab9 prom act -1% and ELG1 genotoxic -3%.
Screening O=C(Nc1cccc(C(=O)O)c1)/C(=C\c1ccccc1)NC(=O)c1cccc2ccccc12 returned NPC1 promoter act -4%, ELG1 DNA repair 5%, FLuc modulator 21µM*, Rab9 prom act 0% and ELG1 genotoxic 0%.
For CC1CCc2c(sc(NC(=O)c3nc4ncccn4n3)c2C#N)C1 (configuration not stated) the results were NPC1 promoter act 3.2µM*, ELG1 DNA repair inconclusive, FLuc modulator 7.6µM*, Rab9 prom act 4.5µM* and ELG1 genotoxic inconclusive.
Screening COc1cc(-c2noc(CCCC(=O)NCc3ccccc3)n2)cc(OC)c1OC returned NPC1 promoter act -3%, ELG1 DNA repair 18µM*, FLuc modulator 1%, SMN2 splice enh -2%, Rab9 prom act -4% and ELG1 genotoxic 1%.
For CC(C)(C)c1ccc(C(=O)Nc2nnc(SCC(=O)NCC3CCCO3)s2)cc1 (configuration not stated) the results were NPC1 promoter act 0.5µM*, ELG1 DNA repair inconclusive, FLuc modulator 0.076µM*, Rab9 prom act 0.32µM* and ELG1 genotoxic inconclusive.
For CCCNC(=O)c1oc2ccc3c(c2c1C)C=CC(C)(C)O3 the results were NPC1 promoter act inconclusive, ELG1 DNA repair inconclusive, FLuc modulator 11µM*, Rab9 prom act 3.5µM* and ELG1 genotoxic inconclusive.
`O=C(CSC1=Nc2ccccc2N=C(c2ccc(F)cc2)C1)NCc1ccccc1Cl` gave FLuc modulator 1%.
`O=C(C1CCC1)N1CCc2cc(S(=O)(=O)N3CCN(c4ccccn4)CC3)ccc21` gave NPC1 promoter act -1%, ELG1 DNA repair 18µM*, FLuc modulator -2%, SMN2 splice enh -40%, Rab9 prom act -6% and ELG1 genotoxic -2%.
Screening O=C1CC(NC2CCN(C(=O)c3cccc(F)c3)CC2)C(=O)N1 (configuration not stated) returned NPC1 promoter act 3%, ELG1 DNA repair 2%, FLuc modulator 0%, Rab9 prom act 0% and ELG1 genotoxic -1%.
